# Reference: PubChem BioAssay AID782 (Emory University Molecular Libraries Screening Center, 2007)
# Hit rate of the full screen: of about 220,000 compounds, about 800 (0.36%) were called active. The full list was thinned out, with actives kept by preference. Values without a mark were called inactive.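 How the source made its calls: active means inhibition above about 30% (limit read from the data); inactive means the rest.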
# Molecular target: Eukaryotic translation initiation factor 4E (Mus musculus) + Eukaryotic translation initiation factor 4 gamma 1 (Homo sapiens) (UniProt P63073+Q04637)
# Sequence (P63073 whole entry, looked up, the tested form may be a part): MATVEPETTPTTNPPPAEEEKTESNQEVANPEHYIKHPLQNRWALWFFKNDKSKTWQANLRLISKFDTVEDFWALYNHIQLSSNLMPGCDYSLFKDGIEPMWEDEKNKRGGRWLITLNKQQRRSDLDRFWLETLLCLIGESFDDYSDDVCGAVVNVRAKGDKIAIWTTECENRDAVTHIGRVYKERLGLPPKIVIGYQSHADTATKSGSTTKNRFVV
# Sequence (Q04637 whole entry, looked up, the tested form may be a part): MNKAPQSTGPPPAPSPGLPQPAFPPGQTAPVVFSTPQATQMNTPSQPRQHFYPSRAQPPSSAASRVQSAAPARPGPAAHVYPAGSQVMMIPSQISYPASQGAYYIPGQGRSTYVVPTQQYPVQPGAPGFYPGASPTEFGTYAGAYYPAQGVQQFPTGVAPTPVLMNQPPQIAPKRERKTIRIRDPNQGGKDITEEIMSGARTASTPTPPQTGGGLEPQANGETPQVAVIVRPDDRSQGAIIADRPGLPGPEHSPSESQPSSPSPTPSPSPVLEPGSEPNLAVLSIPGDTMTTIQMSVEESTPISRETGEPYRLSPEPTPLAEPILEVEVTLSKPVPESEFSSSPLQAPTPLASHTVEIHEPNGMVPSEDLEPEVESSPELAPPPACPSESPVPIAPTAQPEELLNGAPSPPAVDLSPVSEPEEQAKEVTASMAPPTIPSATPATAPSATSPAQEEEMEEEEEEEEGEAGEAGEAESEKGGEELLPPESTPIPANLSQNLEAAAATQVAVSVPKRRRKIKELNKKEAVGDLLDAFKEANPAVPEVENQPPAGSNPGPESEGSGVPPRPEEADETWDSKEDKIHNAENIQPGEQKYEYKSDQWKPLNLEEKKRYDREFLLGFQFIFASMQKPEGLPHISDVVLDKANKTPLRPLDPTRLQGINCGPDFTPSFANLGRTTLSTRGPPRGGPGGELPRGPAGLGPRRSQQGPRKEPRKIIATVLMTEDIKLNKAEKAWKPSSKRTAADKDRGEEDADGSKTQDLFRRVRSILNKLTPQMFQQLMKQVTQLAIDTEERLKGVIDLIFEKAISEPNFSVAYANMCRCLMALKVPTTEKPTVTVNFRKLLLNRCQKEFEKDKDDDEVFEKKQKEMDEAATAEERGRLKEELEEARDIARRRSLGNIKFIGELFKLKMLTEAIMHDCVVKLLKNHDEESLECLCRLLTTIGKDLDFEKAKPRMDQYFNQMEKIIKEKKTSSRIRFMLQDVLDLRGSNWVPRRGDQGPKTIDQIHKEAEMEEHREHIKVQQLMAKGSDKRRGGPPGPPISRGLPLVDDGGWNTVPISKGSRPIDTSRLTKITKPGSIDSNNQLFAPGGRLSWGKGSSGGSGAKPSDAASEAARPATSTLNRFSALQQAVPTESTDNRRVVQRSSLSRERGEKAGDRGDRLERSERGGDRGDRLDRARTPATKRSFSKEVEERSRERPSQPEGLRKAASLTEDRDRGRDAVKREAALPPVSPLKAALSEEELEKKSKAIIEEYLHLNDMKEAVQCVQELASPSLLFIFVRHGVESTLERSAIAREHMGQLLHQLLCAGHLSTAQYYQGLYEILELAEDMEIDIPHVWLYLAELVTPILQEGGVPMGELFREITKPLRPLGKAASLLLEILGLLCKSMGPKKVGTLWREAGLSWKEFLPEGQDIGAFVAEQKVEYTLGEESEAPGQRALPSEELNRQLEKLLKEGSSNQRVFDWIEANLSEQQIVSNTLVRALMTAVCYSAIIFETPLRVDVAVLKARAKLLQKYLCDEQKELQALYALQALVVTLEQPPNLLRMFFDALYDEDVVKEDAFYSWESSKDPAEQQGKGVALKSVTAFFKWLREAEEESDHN
# Assay: eIF4E–eIF4G protein interaction inhibitors, primary screen, biochemical, uHTS, TR-FRET, eIF4GI fragment (AID 782);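 further: 0% = full FRET control wells and 100% = background wells lacking eIF4GI fragment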
# Details: TR-FRET eIF4E-eIF4GI(517-606) binding, 2 h; at 21.7 µM; hits give high values
row,SMILES,inhibition
1,Cc1ccc(-n2c(O)c(C=NCC3CCCO3)c(=O)[nH]c2=O)c(C)c1 (stereo not given),-0.86%
2,CC(=NCC1CCCO1)c1c(O)n(-c2ccccc2)c(=O)[nH]c1=O (stereo not given),58.1% (active)
3,CC1(C)Cc2c(C#N)c(N3CCNCC3)nc(-c3ccco3)c2CS1,-1.83%
4,CCC(=NCCc1ccccc1)c1c(O)n(C2CCCCC2)c(=O)[nH]c1=O,-4.4%
5,COc1ccc(NC(=O)N2CCC3(CC2)OCCO3)c(OC)c1,1.55%
